Bioassay records (PubChem)
Bcl-xL primary: blocks human Bcl-xL binding to Bim BH3 peptide; Q07817; GST-Bcl-xL / FITC-Bim BH3 peptide fluorescence polarization; inhibition, % at 10.9 µM; hit rate 0.7% among 320,000; AID 2129;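 active = inhibition above the mean of all tested compounds plus 3 SD, cutoff set per campaign, cut at about 30% in these data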;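 also: 0% = DMSO wells and 100% = unlabeled Bim-BH3 peptide competitor; inhibitors lower millipolarization by displacing the labeled peptide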
E coli Lon inh: E. coli protease La inhibition; P0A9M0; purified E. coli Lon protease, fluorescence polarization; inhibition, % at 7.94 µM; hit rate 0.42% among 360,000; AID 602123; in the data active = inhibition above about 13%, passing the limit was not always enough;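 also: 0% = enzyme with probe and DMSO and 100% = no enzyme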
GLD-1 TGE inh: GLD-1-TGE RNA interaction inhibition (C. elegans) | Q17339 | purified GLD-1 + fluorescein TGE RNA, fluorescence polarization | inhibition, % at 5.96 µM | hit rate 0.44% among 320,000 | AID 2280;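 active = percent inhibition above a per-plate cutoff, the plate mean of test compounds plus 3 SD, cut at about 30% in these data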;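 also: 0% = DMSO wells with GLD-1 and probe and 100% = wells lacking GLD-1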
MCL1-BIM inh: inhibitors of human MCL1 binding to BIM-BH3 peptide; hit rate 0.68% among 320,000; Q07820; GST-MCL1 / FITC-Bim-BH3 fluorescence polarization; inhibition, % at 10.9 µM;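 active = inhibition above the mean inhibition of all tested compounds plus 3 SD, set per campaign, cut at about 40% in these data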;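 also: 0% = DMSO wells and 100% = unlabeled Bim-BH3 peptide control; higher means more loss of mP so more displacement of Bim peptide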
MEX-5 binding: C. elegans MEX-5 TCR-2 RNA binding activity. MEX-5/FITC-TCR2 RNA binding, fluorescence polarization; stronger effect = lower value. activity score (negative = inhibition of binding), % at 10 µM. hit rate 0.38% among 300,000. AID 1832;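 active = inhibition past about -25% in most replicates, and total fluorescence under double the plate's negative control median, limit read from the data; inconclusive = replicates evenly split on the limit, or fluorescence at least double controls; inactive = too little inhibition in most replicates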;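 also: 0% = DMSO and -100% = 5 µM competing unlabeled TCR2 RNA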
Target sequence (Q9XUB2 whole entry, looked up): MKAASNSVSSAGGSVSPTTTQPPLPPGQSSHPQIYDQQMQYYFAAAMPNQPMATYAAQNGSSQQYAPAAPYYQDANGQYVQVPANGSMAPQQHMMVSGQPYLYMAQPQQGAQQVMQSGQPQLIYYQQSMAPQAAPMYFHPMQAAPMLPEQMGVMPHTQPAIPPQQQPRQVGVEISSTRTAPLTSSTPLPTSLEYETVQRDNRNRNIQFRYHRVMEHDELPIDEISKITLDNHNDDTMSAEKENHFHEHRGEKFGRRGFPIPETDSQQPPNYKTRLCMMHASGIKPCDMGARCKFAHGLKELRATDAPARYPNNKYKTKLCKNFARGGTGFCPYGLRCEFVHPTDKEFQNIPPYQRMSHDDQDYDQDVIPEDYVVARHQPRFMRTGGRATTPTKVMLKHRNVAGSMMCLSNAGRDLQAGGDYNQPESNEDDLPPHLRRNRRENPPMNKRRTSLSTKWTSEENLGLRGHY
EBV gp42 block: blocks Epstein-Barr virus glycoprotein 42 binding | Q1HVG2 | Fluorescence polarization binding assay, mP read-out | inhibition, % (tested at 21.74 µM) | hit rate 0.42% among 220,000 | AID 1085; in the data active = inhibition above about 50%
BCLXL inh confirm: counter-screen for MCL1 inhibitors: confirmation of human Bcl-xL inhibitors. GST-Bcl-xL / FITC-Bim BH3 peptide FP binding. shares compounds with MCL1-BIM inh. hit rate 54% among 1,700. inhibition, % at 10.9 µM;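 active = inhibition above a cutoff equal to the mean inhibition of all tested compounds plus 3 SD, cut at about 30% in these data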;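 also: 0% = DMSO wells and 100% = unlabeled Bim BH3 control peptide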
MCL1 BIM confirm: MCL1-BIM-BH3 interaction inhibition, confirmation; shares compounds with MCL1-BIM inh; GST-MCL1 / FITC-Bim-BH3 fluorescence polarization; inhibition, % at 10.9 µM; hit rate 61% among 1,700; AID 2168;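 active = inhibition above the average of all tested compounds plus 3 SD, cut at about 40% in these data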;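 also: 0% = DMSO wells and 100% = unlabeled Bim-BH3 control peptide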
Numbers without * were called inactive; u = inconclusive; x = not tested or not shown; + = active, no number. Sampled rows, rich in hits. Any-hit rate of the full collection: about 1.5%.

SMILES	Bcl-xL primary	E coli Lon inh	GLD-1 TGE inh	MCL1-BIM inh	MEX-5 binding	EBV gp42 block	BCLXL inh confirm	MCL1 BIM confirm
O=C(Nc1ccccc1Cl)c1cc(C2CCCN(C(=O)OCCF)C2)on1 (stereo not given)	x	-6	x	x	x	x	x	x
O=C(O)C1Sc2[nH]c(=O)sc2C2c3cc(Cl)ccc3OC(=O)C12 (stereo not given)	15	-10	10	13	-8	-4	x	x
CN(C)CCn1nnnc1SCC1=C(C(=O)O)N2C(=O)[C@@H](NC(=O)Cc3csc(N)n3)[C@H]2SC1	37*	-3	19	51*	x	x	28	36
Cc1ccc(N=Nc2[nH]c3ccccc3c2O)cc1	101*	-5	67*	109*	-61*	100*	83*	81*
Cc1nn(-c2ccccc2)c(Cl)c1/C=N/O	6	-3	0	119*	-3	-5	4	9
COc1ccc(Cc2nnc(NC(=O)Cc3cccs3)s2)cc1OC	10	-10	-5	73*	2	68*	25	80*
Cn1c(=O)[nH]c2c(Cl)nccc21	7	7	0	2	0	-10	x	x
O=C(N/N=C/c1sc(=O)[nH]c1-[n+]1ccccc1)c1ccccc1[O-]	44*	1	28	55*	-23	41	46*	64*
C/C(=N/Oc1nc(C)cc(C)n1)c1ccc(Cl)cc1Cl	1	-8	7	0	2	9	x	x
CCC(=O)NCc1ccc(-c2nc3ncccc3o2)cc1	2	0	7	7	0	x	x	x
CC[C@@H](C)[C@H](CNC)NC[C@@H](Cc1cccc2ccccc12)NCCc1cccc(C(F)(F)F)c1	4	4	6	13	35	x	x	x
COc1ccc(OC)c(/C=C2\N=C(c3ccccc3)OC2=O)c1	-23	5	-6	-47	1	x	x	x
Cc1c(C(=O)O)sc2nc(-c3cccs3)cc(C(F)(F)F)c12	8	3	1	4	-2	x	x	x
COc1ccc(-c2cc(C(F)(F)F)c3c(N)c(C(=O)NCCSC)sc3n2)cc1	80*	-12	58*	78*	u	x	81*	85*
COc1ccc(/C=C2\SC(=O)NC2=S)cc1OC	102*	24	100*	122*	-36*	15	38*	36
CC(CS(=O)(=O)c1cccc2cccnc12)N1CCCCC1 (stereo not given)	62*	7	40*	65*	-15	-11	33*	42*
CCOC(=O)C1Nc2ccc(C(=O)O)cc2C2C=CCC12 (stereo not given)	37*	3	10	89*	-18	x	32*	48*
CCC(=O)N1CCN(c2ccc(NC(=O)c3cccs3)cc2)CC1	3	9	0	42*	-2	-22	1	-6
CC(OC(=O)c1ccc2c(c1)NC(=O)CS2)C(=O)c1ccc(F)cc1 (stereo not given)	x	1	11	x	x	x	x	x
CNc1ccccc1	4	7	1	4	x	x	x	x
CC(=O)c1ccc(C(=O)N2CCCC(Nc3ccc(C(C)C)cc3)C2)s1 (stereo not given)	-4	-3	7	5	0	x	x	x
COC/C=C/C1=CC2=CC(=O)C(C)(OC(=O)c3cccs3)C(=O)C2=CO1 (stereo not given)	6	x	6	15	-9	x	x	x
Cc1ccc(CSc2ccc(C(=O)N3CCOCC3)cc2[N+](=O)[O-])cc1	5	2	-7	49*	3	2	8	-1
CC(=O)Nc1ccc(S(=O)(=O)NCc2ccc(C)cc2)cc1	-4	5	-7	-4	2	2	x	x
COC/C=C/C1=CC2=CC(=O)C(C)(OC(=O)C3CCCC3)C(=O)C2=CO1 (stereo not given)	14	6	20	26	-3	-8	x	x
SMILES	Bcl-xL primary	E coli Lon inh	GLD-1 TGE inh	MCL1-BIM inh	MEX-5 binding	EBV gp42 block	BCLXL inh confirm	MCL1 BIM confirm
CC(=O)N1N=C(c2ccc(Cl)cc2)CC1c1ccco1 (stereo not given)	4	8	0	40*	1	-19	4	6
CCOC(=O)N1CCC2(CC1)C(C#N)=C(N)Oc1n[nH]c(C)c12	4	-4	0	5	-1	5	x	x
Cc1ccccc1-c1nc2sc(C)c(C)c2c(=O)o1	8	-5	3	-8	-2	x	x	x
COC(=O)C1=C(C)N(C)C(=O)NC1c1cc2c(cc1[N+](=O)[O-])OCO2 (stereo not given)	59*	0	28	54*	-6	15	44*	40*
CC1(OC(=O)c2ccco2)C(=O)C=C2C=C(c3ccc(C#N)cc3)OC=C2C1=O (stereo not given)	12	x	13	19	-20	x	x	x
COc1cccc(-n2c(SCc3cc(=O)oc4cc(O)c(O)cc34)nc3ccccc3c2=O)c1	13	-4	9	51*	0	25	21	63*
CC(=O)NC(CC(=O)O)c1ccc([N+](=O)[O-])cc1 (stereo not given)	1	2	5	-1	1	-13	x	x
COc1ccc(-c2oc3cc(O)c(OC)c(O)c3c(=O)c2OC)cc1	1	-4	1	1	-3	-21	x	x
Cc1cc2c(cc1[N+](=O)[O-])NC(CNC(C)C)CC2 (stereo not given)	98*	0	51*	96*	0	-18	5	4
CNc1ccc(Br)cc(C(=O)/C=C/c2ccc3c(c2)OCO3)c1=O	27	-15	15	49*	-3	26	-4	-20
Cc1ccc(S(=O)(=O)NN2C(=O)c3ccccc3NC2c2ccccc2F)cc1 (stereo not given)	4	-9	-4	0	3	x	x	x
O=C(N/N=C/c1ccc(Cl)cc1Cl)c1ccncc1	-2	1	-3	1	-2	x	x	x
O=C(CN1C(=O)c2ccccc2S1(=O)=O)Nc1ncccn1	7	-1	10	9	0	x	x	x
Cc1nc2c([nH]1)C1(CCN(Cc3ccccc3)CC1)C(C#N)=C(N)O2	163*	10	93*	+	x	14	32*	46*
COc1ccc(Br)cc1C(=O)Nc1ccc(N2CCCC2)cc1	9	0	10	46*	3	x	20	18
Nc1c(NCc2ccccc2F)c(=O)[nH]c(=O)n1Cc1ccccc1	86*	3	93*	97*	-8	10	23	29
